Giardia kill: kills Giardia lamblia; Giardia lamblia trophozoite viability; activity change, % at 7.66 µM, hits read low; 0.15% of 340,000 active; AID 540267; in the data active = activity change below about -80%; inconclusive = between about -30% and that limit;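 note: parasites exposed to compound for two days anaerobically before the ATP read; % is set by controls: 0 for no effect and ±100 for the full control effect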
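Trophozoite viability was measured as ATP-dependent luminescence, read 15-30 min after reagent addition. Before that, parasites at 100 cells/well were exposed to compounds for 48 h, anaerobically, at 37 deg C.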
SW480 rereplic: inducers of DNA re-replication in SW480 colon cancer cells | SW480 DNA re-replication, Hoechst DNA content imaging, 48 h | Potency, µM (top dose mostly 46.1 µM), inactives show top-dose re-replication activation, hits mostly activators | 1.8% of 340,000 active; note: potency is the fitted concentration of half-maximal effect; % of control where 0% means no effect; nearly all actives have a fitted effect of over 55% in size
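250 cells/well; 23 nL cpd via pin tool; 48 hr, 37 C, 5% CO2; Hoechst 40 min; imager read of total nuclear intensity, ex 405/em 500-530 nm.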
IL1B secr inh: blocks inflammasome-driven IL-1 beta release; activity change, % at 57.5 µM; AID 743279; THP-1 LPS/ATP IL-1B secretion, AlphaLISA, 16 h; active compounds read low; 4.7% of 360,000 active; in the data active = activity change below about -50%; inconclusive = mostly about -30% to -49%; note: % is set by controls: 0 for no effect and ±100 for the full control effect
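THP-1 cells pretreated 1 hr with compounds (up to 57.5 uM final), then stimulated with LPS (250 ng/mL final) plus ATP (1.25 mM final); secreted IL-1B measured by AlphaLISA after 16 hr, decreased signal indicating inhibition.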
MCF10A rereplic: induces DNA re-replication in MCF 10a normal breast cells. MCF 10A DNA re-replication, Hoechst nuclear intensity, 48 h. 2.9% of 350,000 active. Potency, µM (doses to about 46.1 µM), without a hit: at the top dose activity, positive = re-replication, hits mostly activators; note: potency is the fitted concentration of half-maximal effect; % of control where 0% means no effect; nearly all actives have a fitted effect of over 50% in size
Vif-APOBEC3F blk: Vif-A3F binding inhibition | 0.2% of 390,000 active | Potency, µM (doses to about 46.1 µM), for the others: at the top dose activity, negative = active | HeLa A3F-eYFP + Vif (tagged APOBEC3F with the HIV-1 protein that degrades it), YFP fluorescence increase | AID 602313; note: potency is the fitted concentration of half-maximal effect; % of control where 0% means no effect; nearly all actives have a fitted effect of over 65% in size
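HeLa cells stably expressing A3F-eYFP plus Vif, plated and incubated overnight at 37 deg C, then exposed to compounds overnight at 37 deg C. Blocked degradation read as raised yellow fluorescence (Ex 488/Em 500-530).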
Vif-A3G inh: inhibitors of Vif-APOBEC3G interaction. Q9HC16. HeLa A3G-eYFP + Vif (tagged APOBEC3G with the HIV-1 protein that degrades it), YFP fluorescence, overnight. AID 602310. 0.076% of 410,000 active. Potency, µM (titrated, usually from 46.1 µM), without a hit: at the highest dose activity, negative = active, actives largely listed as inhibitors; note: potency is the fitted concentration of half-maximal effect; % is set by controls: 0 for no effect and ±100 for the full control effect; nearly all actives have a fitted effect of over 60% in size
Target sequence (Q9HC16 whole entry, looked up): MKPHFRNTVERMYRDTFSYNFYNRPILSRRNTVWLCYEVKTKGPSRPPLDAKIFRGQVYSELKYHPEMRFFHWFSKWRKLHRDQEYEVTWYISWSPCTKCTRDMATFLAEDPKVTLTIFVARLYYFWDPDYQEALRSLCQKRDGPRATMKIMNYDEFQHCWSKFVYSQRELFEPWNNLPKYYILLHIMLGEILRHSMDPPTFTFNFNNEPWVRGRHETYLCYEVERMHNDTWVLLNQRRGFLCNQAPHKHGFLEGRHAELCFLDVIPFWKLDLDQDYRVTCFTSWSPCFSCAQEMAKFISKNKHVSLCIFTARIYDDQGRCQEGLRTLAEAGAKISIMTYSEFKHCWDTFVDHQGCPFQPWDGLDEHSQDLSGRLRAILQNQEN
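Read-out is eYFP fluorescence (Ex 488/Em 500-530) from Vif-expressing HeLa A3G-eYFP cells; more signal means A3G escaped Vif-mediated degradation. Cells plated overnight, compound pinned in, incubated overnight at 37 deg C.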
* marks the source's active call; other numbers are inactive results; ? = inconclusive; · = no result given. This is a sample that favours compounds with a hit; in the whole collection about 6.9% have one here. Unless noted, calls come from the whole dose curve; as a rule, active = well fitted curve in the direction sought with a large enough effect; inconclusive = small, poorly fitted or top-dose-only effect, or another doubt; inactive = no such curve, though single readings can be large; an effect the other way counts as inactive or inconclusive.

SMILES	Giardia kill	SW480 rereplic	IL1B secr inh	MCF10A rereplic	Vif-APOBEC3F blk	Vif-A3G inh
Cc1ccccc1S(=O)(=O)NCC1CCCO1 (centres undefined)	-11	26µM*	1	-12%	6%	-4%
Cc1cc(NCCCCCCCNc2cc(C)nc3cc([N+](=O)[O-])ccc23)c2ccc([N+](=O)[O-])cc2n1	3	?	-103*	3.7µM*	10%	-14%
Cc1ccc(N=C2C(=O)Nc3ccccc32)cc1C	-7	-4%	-9	-2%	-5%	-1%
COC(=O)c1c(NC(=O)c2cc(=O)c3cc(C)cc(C)c3o2)sc2c1CCC2	·	·	·	·	1%	1%
CCNS(=O)(=O)c1ccc(C(=O)OCc2cc(=O)oc3cc(OC)ccc23)cc1	12	?	-1	15µM*	?	-6%
O=S(=O)(c1ccc(-c2ccon2)s1)N1CCOCC1	10	0.58µM*	2	19%	2%	-8%
COc1ccc(-c2cc3nc(C)c(CCC(=O)Nc4ccccc4C(C)=O)c(C)n3n2)c(OC)c1	·	·	·	·	3%	-5%
CCSC1=NC2(CCN(C(=O)NC3CCCCC3)CC2)N=C1c1ccc(C)cc1	·	·	·	·	-1%	-3%
Cc1ccc2c(Sc3ccccc3)c(C(=O)NCc3ccccc3F)[nH]c2c1	·	·	·	·	-4%	2%
CC(C)CC[n+]1ccn(-c2nc3ccccc3nc2[N-]S(=O)(=O)c2ccc(Cl)cc2)c1	0	?	-2	23µM*	6%	-2%
Cn1nnnc1Sc1ncnc2scc(-c3cccs3)c12	-14	?	·	10µM*	8%	?
N#Cc1ccccc1OCC(=O)N1CCN(c2ccccc2F)CC1	·	·	·	·	-6%	3%
O=C(CC1C(=O)N(c2ccccc2)C(=O)N1CCC1=CCCCC1)Nc1ccc(F)cc1 (centres undefined)	·	·	·	·	1%	5%
COc1ccc2c(c1)c(C(=O)CN(C)C)c(C)n2C	·	·	·	·	·	5%
CSc1nc(=O)[nH]c2nc[nH]c12	-17	·	·	·	·	0%
COc1ccc(CNc2ccc3c(c2)CCC3)cc1Br	-4	-2%	13	7%	2%	4%
Cc1ccnc(NC(=O)c2cc(-c3ccc(Cl)s3)nc3ccccc23)c1	16	-295%	11	?	1%	-7%
CCOCCCNC(=O)C(NC(=O)C1CCC(C)CC1)C(C)C (centres undefined)	·	·	·	·	-3%	-1%
CCc1ccccc1N1C(=O)N(Cc2cc(=O)n3ccccc3n2)c2ccccc2S1(=O)=O	·	·	·	·	0%	-4%
O=C(NCCSc1c(-c2ccccc2)[nH]c2ccccc12)c1ccc(S(=O)(=O)N2CCOCC2)cc1	·	·	·	·	0%	1%
CCCCc1ncc(CN2CCC(CC3CCCCO3)(C(=O)OCC)CC2)[nH]1 (centres undefined)	-4	0%	-4	1%	0%	-6%
CCOC(=O)c1c(NC(=O)/C=C/C(=O)O)sc(C)c1-c1ccc(C)c(C)c1	14	13%	-95*	4.1µM*	-1%	-23%
C[C@@H](NC(=O)c1nc[nH]c1C(=O)N[C@@H](Cc1ccccc1)C(=O)OC(C)(C)C)c1ccccc1	1	14%	-61*	?	0%	-15%
CCc1ccccc1NC(=S)NCCSc1ccc(Cl)cc1	6	-5%	-98*	434%	-21%	1%
Cc1c(NC(=O)/C=C/c2cn(-c3ccccc3)nc2-c2ccc(F)cc2)c(=O)n(-c2ccccc2)n1C	-20	18%	-7	18µM*	-3%	-10%
SMILES	Giardia kill	SW480 rereplic	IL1B secr inh	MCF10A rereplic	Vif-APOBEC3F blk	Vif-A3G inh
Cn1ccsc1=NC(=O)c1ccc([N+](=O)[O-])o1	-93*	9.2µM*	-29	7.3µM*	-1%	-7%
O=C(CN1C(=O)C(=O)N(Cc2ccco2)C1=O)c1c[nH]c2ccccc12	7	?	31	16%	-7%	-2%
O=S1(=O)CCO[C@H]2CCCC[C@@H]2N1Cc1ccccc1	·	·	·	·	·	1%
Cc1ccc(OCCN2CCN(c3ncnc4sc(C)c(C)c34)CC2)cc1	-2	?	?	23µM*	-3%	6%
CCCN(N=Nc1cccc([N+](=O)[O-])c1)c1cccc([N+](=O)[O-])c1	-7	-2%	-51*	?	-4%	-1%
Clc1ccc(/C=C\c2nccc3c2[nH]c2ccccc23)cc1	-5	9.2µM*	48	2.6µM*	?	-17%
CCCCCCSc1cccc(-c2nc3ccc(Cl)cn3c2NCCCC)c1	12	-4%	3	23%	-6%	3%
COc1ccc(S(=O)(=O)c2c(O)c(C)cc(NS(=O)(=O)c3ccc(Cl)cc3)c2C(C)C)cc1	·	·	·	·	0%	-3%
Cc1ccc(-c2nc3cc(C)ccc3o2)cc1	-24	-1%	33	2%	-10%	1%
COc1cc2nc(SCc3cccc(Cl)c3)n3nc(CCn4nc(C)cc4C)nc3c2cc1OC	·	·	·	·	-13%	1%
Cc1cccn2c(=O)c(C=O)c(N3CCN(C)CC3)nc12	13	-1%	17	1%	-2%	0%
Cc1[nH]n(C)c(=O)c1C(=O)c1c(-c2ccccc2Cl)noc1C	17	?	-10	26µM*	-17%	?
CC(C)N1CCc2c(sc(NC(=O)c3ccc(S(=O)(=O)N4CCOCC4)cc3)c2C#N)C1	-4	1%	-20	14%	13µM*	-23%
CN(C)CCN1C(=O)C2C(C(=O)Nc3cc(Cl)cc(Cl)c3)C3C=CC2(O3)C1C(=O)NC1CCCCC1 (centres undefined)	-17	-10%	-68*	-3%	-7%	-2%
Cc1ccc(-c2nn(-c3ccccc3)cc2/C=N/O)cc1	-21	?	-81*	?	-29%	-7%
Nc1ccc(N(CCO)CCO)cc1	1	-2%	-8	-3%	-6%	3%
CCOc1ccc(C2c3[nH]c4ccccc4c3CCN2C(=O)CSc2ccccc2)cc1 (centres undefined)	·	·	·	·	-1%	-9%
COc1cc(-c2nc3ccc(C)cn3c2NCc2ccccc2)ccc1-c1cccc(Cl)c1	22	?	-7	?	-8%	-19%
COc1cc(/C=C/c2onc(C)c2[N+](=O)[O-])cc(OC)c1OC	?	-10%	14	1%	-5%	0%
CC1(C)OC(=O)C2(Cc3ccc(Cl)cc3N3CCCC32)C(=O)O1 (centres undefined)	11	·	·	·	·	-1%

High-throughput results deposited in PubChem BioAssay by National Center for Advancing Translational Sciences (NCATS).
